PubChem BioAssay (NCATS)
Where “and” joins values, the source holds several entries; their conditions need not be identical. Identical values can stand only once. A number with no mark means an inactive call. Records with an inconclusive call do not appear. Calls of active or inactive are those of the source. Unless noted, the call rests on the fitted dose curve; in most records, active means well fitted curve in either direction with a large enough effect (not every such curve was filed as active); inconclusive means small, poorly fitted or top-dose-only effect, or another doubt; inactive means flat fitted curve, though single readings scatter.

Assays:
[1] = NFAT Signaling Pathway (AID 444); conditions: Jurkat NFAT-bla M1, carbachol, beta-lactamase ratio, 5 h;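 further: carbachol stimulus at about its EC50 of 1 µM final; on the % scale 0 is the no-effect control and ±100 the full control effect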
In short: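 Jurkat cells with NFAT-driven β-lactamase reporter and co-expressed M1 receptor, stimulated with carbachol (final 1 uM, ~EC50), compound titration, 5 h at 37 °C. CCF4 loaded 1 h at RT; 460/530 nm ratio gave %activity and AC50.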

[2] = Stat Signaling Pathway (AID 446); conditions: ME-180 SIE beta-lactamase reporter, IL-6 stimulated, 5 h;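 further: ME-180 cervical cancer cells given 40 pM IL-6 alongside compound; SIE-controlled beta-lactamase reporter measured as 460/530 nm FRET emission ratio; on the % scale 0 is the no-effect control and ±100 the full control effect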
In short: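 Emission at 460 and 530 nm (excitation 405 nm) reports SIE-controlled beta-lactamase in ME-180 cells. Cells received compound with 40 pM IL-6 for 5 hrs at 37 C; data scaled between 300 pM IL-6 and 125 nM JAK-inhibitor controls.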

[3] = molecular target: Glucocorticoid receptor (Homo sapiens) (UniProt P04150); assay: GR-GFP Redistribution (AID 450;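 active means compounds whose dose series gives a full or clear partial fitted curve of increased nuclear translocation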; further: potency means the concentration at half of the fitted maximal effect); conditions: U2OS GR-GFP nuclear translocation, laser cytometry, 2 h
Sequence of Glucocorticoid receptor (Homo sapiens) (P04150 whole entry, looked up, the tested form may be a part): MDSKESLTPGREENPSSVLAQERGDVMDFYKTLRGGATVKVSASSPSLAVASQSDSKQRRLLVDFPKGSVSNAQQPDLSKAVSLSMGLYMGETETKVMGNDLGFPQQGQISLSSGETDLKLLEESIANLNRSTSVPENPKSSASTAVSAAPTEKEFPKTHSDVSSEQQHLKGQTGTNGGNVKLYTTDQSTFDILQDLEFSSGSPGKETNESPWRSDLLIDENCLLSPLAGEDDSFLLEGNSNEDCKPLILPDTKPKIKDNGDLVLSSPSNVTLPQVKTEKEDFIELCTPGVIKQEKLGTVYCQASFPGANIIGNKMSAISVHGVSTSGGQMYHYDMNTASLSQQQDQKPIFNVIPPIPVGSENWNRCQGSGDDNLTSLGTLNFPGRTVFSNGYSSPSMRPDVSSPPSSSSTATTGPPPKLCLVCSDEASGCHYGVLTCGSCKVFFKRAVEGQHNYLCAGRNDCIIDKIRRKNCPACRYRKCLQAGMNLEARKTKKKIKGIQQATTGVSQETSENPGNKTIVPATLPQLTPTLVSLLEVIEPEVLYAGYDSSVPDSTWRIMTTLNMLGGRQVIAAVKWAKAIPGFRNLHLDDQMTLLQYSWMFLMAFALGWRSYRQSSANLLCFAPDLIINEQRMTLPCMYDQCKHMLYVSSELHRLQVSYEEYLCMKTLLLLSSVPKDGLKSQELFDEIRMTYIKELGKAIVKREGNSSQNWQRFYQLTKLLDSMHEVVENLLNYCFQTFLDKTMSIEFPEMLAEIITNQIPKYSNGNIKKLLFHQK

[4] = molecular target: Glucocorticoid receptor (Homo sapiens) (UniProt P04150); assay: GR-EFC Redistribution (AID 451; calls by dose curve; further: potency means the concentration at half of the fitted maximal effect); conditions: CHO-K1 GR-EFC translocation, beta-gal luminescence, 2 h
In short: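 CHO-K1 cells expressing nuclear EA and GR-ED fragments of b-gal; compounds titrated up to 46 uM final, 2 h at 37 C. GR nuclear translocation read as complemented b-gal luminescence after 1 h RT detection.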

[5] = molecular target: Mitogen-activated protein kinase 10 (Mus musculus) (UniProt Q61831); assay: JNK3 AlphaScreen Assay (AID 530);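 further: kinase came from lysate of stimulated human HepG2 cells; signal reports phosphorylation of biotinylated GST-cJun 1-79 at Ser73 with 10 µM ATP; on the % scale 0 is the no-effect control and ±100 the full control effect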
In short: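 HepG2 lysate (IL-1b/TNFa pre-activated) + biotin-GST-cJun 1-79 + anti-pSer73 cJun; cpd titration, 15 min RT; ATP 10 uM start; Tris pH 7.6, MgCl2, DTT, vanadate; beads in EDTA buffer; AlphaScreen.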

[6] = molecular target: Cytochrome P450 1A2 (Homo sapiens) (UniProt P05177); assay: p450-cyp1a2 (AID 410; calls by dose curve; further: potency means the concentration at half of the fitted maximal effect;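 on activity change, negative = inhibition: -100% = full effect of reference inhibitor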)
Sequence of Cytochrome P450 1A2 (Homo sapiens) (P05177 whole entry, looked up): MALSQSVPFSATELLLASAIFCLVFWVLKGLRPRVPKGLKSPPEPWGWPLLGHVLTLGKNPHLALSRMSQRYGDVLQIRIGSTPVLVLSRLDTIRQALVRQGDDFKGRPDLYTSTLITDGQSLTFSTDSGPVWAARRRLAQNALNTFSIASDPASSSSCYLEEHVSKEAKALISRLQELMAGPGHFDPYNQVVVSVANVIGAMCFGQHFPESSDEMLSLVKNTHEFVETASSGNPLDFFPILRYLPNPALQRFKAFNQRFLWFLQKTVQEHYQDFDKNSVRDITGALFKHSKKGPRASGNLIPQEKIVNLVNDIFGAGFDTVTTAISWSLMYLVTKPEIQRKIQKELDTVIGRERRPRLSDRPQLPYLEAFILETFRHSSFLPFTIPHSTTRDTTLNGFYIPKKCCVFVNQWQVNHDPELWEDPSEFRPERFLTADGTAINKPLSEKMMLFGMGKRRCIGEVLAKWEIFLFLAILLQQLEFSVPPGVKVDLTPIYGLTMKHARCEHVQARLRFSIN
In short: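 Read-out is luminescence from luciferin produced by CYP1A2 demethylation of Luciferin-ME (100uM, at Km). Detection reagent stopped the 60 min NADPH-dependent reaction; signals were normalized to 57 uM furafylline.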

[7] = AP1 Signaling Pathway (AID 357); conditions: ME-180 (cervical carcinoma) AP-1-bla reporter, EGF-induced, beta-lactamase ratio, 5 h;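 further: ME-180 reporter cells stimulated with EGF at its EC50 level; on the % scale 0 is the no-effect control and ±100 the full control effect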
In short: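 Beta-lactamase reporter under AP-1 response element, ME-180 background. Stimulus: EC50 EGF. Compound exposure 5 h, 37 °C. Detection: CCF4, 2.5 h RT, 460/530 nm. Values: AC50 from titration.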

[8] = molecular target: 3',5'-cyclic-AMP phosphodiesterase 4B (Homo sapiens) (UniProt Q07343); assay: qHTS Assay for Inhibitors of PDE-IV (AID 607; active means well fitted activation curve with a large enough effect in the main read-out, with a control signal flat, not every such curve was filed as active; further: % of control where 0% means no effect)
Sequence of 3',5'-cyclic-AMP phosphodiesterase 4B (Homo sapiens) (Q07343 whole entry, looked up): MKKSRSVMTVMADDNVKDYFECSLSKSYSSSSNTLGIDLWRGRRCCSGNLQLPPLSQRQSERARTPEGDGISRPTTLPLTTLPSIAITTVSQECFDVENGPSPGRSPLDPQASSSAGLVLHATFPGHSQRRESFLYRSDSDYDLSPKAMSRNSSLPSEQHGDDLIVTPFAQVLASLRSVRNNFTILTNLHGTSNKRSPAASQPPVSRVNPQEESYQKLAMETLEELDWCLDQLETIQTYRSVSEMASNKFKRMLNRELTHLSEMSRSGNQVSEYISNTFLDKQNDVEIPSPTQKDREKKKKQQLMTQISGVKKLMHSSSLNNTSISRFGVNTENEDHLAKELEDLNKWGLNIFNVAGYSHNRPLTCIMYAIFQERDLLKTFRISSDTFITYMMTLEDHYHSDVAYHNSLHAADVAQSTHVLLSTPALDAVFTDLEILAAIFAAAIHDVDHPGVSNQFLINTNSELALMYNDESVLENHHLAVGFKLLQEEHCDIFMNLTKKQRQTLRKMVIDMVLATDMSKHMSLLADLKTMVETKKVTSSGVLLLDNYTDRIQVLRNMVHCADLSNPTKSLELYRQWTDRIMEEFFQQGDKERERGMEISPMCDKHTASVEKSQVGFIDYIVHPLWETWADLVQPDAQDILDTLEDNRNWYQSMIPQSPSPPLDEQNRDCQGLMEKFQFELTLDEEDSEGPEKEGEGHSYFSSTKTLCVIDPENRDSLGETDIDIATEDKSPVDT
In short: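 The readout is membrane depolarisation from a cAMP-sensing CNG channel, detected with a potential dye at ex 535/em 590. Cells were HEK293-derived (endogenous PDE-IV) at 1000 cells/well, titrated up to 22.9 uM final.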

[9] = molecular target: Ubiquitin carboxyl-terminal hydrolase 1 (Homo sapiens) (UniProt O94782); assay: Inhibitors of USP1/UAF1: Pilot qHTS (AID 504865; active means well fitted inhibition curve with a large enough effect;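 further: rhodamine fluorescence freed from ubiquitin-rhodamine substrate followed over time; top concentration of the series differs between compounds; on the % scale 0 is the no-effect control and ±100 the full control effect; nearly all actives have a fitted effect of over 35% in size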)
Sequence of Ubiquitin carboxyl-terminal hydrolase 1 (Homo sapiens) (O94782 whole entry, looked up): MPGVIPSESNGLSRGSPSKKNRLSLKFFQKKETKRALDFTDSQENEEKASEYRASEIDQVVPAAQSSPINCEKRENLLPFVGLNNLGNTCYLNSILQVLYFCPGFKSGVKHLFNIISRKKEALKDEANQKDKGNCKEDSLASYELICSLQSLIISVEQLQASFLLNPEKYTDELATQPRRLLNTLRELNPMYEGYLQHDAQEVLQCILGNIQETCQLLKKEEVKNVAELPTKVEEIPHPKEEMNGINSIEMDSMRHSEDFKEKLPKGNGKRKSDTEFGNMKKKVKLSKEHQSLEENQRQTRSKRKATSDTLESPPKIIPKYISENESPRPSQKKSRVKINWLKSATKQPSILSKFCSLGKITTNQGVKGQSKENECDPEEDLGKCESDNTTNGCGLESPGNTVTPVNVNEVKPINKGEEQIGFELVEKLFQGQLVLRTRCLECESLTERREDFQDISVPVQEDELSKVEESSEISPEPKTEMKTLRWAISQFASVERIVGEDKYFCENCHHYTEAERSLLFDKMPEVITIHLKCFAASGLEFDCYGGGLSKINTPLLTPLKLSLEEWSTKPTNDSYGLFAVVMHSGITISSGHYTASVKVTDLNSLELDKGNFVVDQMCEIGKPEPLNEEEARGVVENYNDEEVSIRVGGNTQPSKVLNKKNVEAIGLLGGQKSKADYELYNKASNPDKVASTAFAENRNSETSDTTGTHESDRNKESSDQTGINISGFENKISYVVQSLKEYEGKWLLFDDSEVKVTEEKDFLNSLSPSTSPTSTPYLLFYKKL
In short: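 USP1/UAF1 complex at 1 nM preincubated 15 min at room temperature with compound, then Ub-Rho substrate added at 150 nM final. Fluorescence (480/540 nm) read kinetically in 50 mM HEPES pH 7.8, 0.5 mM EDTA, 1 mM TCEP, 0.1 mg/ml BSA, 0.01% Tween-20.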

[10] = molecular target: Luciferin 4-monooxygenase (Photinus pyralis) (UniProt P08659); assay: Biochemical firefly luciferase enzyme assay for NPC (AID 624030; active means well fitted inhibition curve with a large enough effect;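 further: purified P. pyralis luciferase at 10 nM with luciferin and ATP substrate; 0% = DMSO and -100% = full luciferase inhibition by PTC124 control; nearly all actives have a fitted effect of over 70% in size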)
Sequence of Luciferin 4-monooxygenase (Photinus pyralis) (P08659 whole entry, looked up): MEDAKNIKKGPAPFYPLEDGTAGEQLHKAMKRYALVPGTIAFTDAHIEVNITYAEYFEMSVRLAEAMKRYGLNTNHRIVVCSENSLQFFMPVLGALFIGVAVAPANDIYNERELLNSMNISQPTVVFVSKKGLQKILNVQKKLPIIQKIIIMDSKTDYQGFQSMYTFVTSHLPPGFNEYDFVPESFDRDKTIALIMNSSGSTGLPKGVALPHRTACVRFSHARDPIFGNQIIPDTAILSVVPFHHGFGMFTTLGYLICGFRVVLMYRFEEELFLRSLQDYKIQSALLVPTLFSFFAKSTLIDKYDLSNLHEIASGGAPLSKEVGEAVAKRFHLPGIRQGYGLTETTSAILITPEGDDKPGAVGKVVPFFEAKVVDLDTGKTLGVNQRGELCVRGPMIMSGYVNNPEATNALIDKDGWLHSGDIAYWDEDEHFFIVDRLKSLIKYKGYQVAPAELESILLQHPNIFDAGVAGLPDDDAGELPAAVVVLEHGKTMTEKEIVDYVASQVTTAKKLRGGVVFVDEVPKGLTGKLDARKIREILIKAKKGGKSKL
In short: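 Purified P. pyralis luciferase at 10 nM in 50 mM Tris Acetate (final), luminescence read within 5 minutes of enzyme addition to compounds. Activity normalised to PTC124 versus DMSO; concentration-response curves classed by r2, magnitude and activity.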

[11] = qHTS profiling for inhibitors of Plasmodium falciparum proliferation (AID 504749; active means well fitted inhibition curve with a large enough effect;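 further: 0% = DMSO vehicle and full inhibition = artemisinin control; nearly all actives have a fitted effect of over 60% in size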); conditions: P. falciparum in erythrocytes, SYBR Green DNA, 72 h, at 12.8 µM (top of the series)
In short: (§1)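 SYBR Green fluorescence (ex 485 nm, em 535 nm) reports parasite DNA after 72 h compound exposure of infected red cells at 0.3% parasitemia, 2.5% hematocrit; signal normalized to 0.29 uM artemisinin and vehicle wells.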

CP238 = assay: as above; conditions: P. falciparum in erythrocytes, SYBR Green DNA, 72 h; series mostly up to 12.8 µM
In short: as §1

CP262 = assay: as above; conditions: P. falciparum in erythrocytes, SYBR Green DNA, 72 h; series mostly up to 12.8 µM
In short: as §1

CP325 = assay: as above; conditions: P. falciparum in erythrocytes, SYBR Green DNA, 72 h; series mostly up to 12.8 µM
In short: as §1

ECU = assay: as above; conditions: P. falciparum in erythrocytes, SYBR Green DNA, 72 h; series mostly up to 12.8 µM
In short: as §1

FAB9 = assay: as above; conditions: P. falciparum in erythrocytes, SYBR Green DNA, 72 h; series mostly up to 12.8 µM
In short: as §1

HB3 = assay: as above; conditions: P. falciparum in erythrocytes, SYBR Green DNA, 72 h; series mostly up to 12.8 µM
In short: as §1

JCK = assay: as above; conditions: P. falciparum in erythrocytes, SYBR Green DNA, 72 h; series mostly up to 12.8 µM
In short: as §1

[12] = at 7.69 µM (top of the series) unless noted

COc1ccc(CNc2ccnc(-c3ccoc3)n2)c(OC)c1
activity change, negative = inhibition [1, 12]: 8.22%
activity, negative = inhibition [2, 12]: 10.4%
Potency [3]: > 46 µM
Potency [4]: > 46 µM
Potency [5]: inactive

COc1ccccc1-c1cc(Nc2ccc(F)cc2)ncn1
Potency [6]: 2 µM (active)
activity change, negative = inhibition [1, 12]: -14.1%
activity, negative = inhibition [2, 12]: -19.9%
Potency [3]: > 46 µM
Potency [4]: > 46 µM
Potency [5]: inactive

COc1c(O)cc2c(c1O)[C@@H]1O[C@@H](CO)[C@@H](O)[C@@H](O)[C@@H]1OC2=O
activity change, negative = inhibition [7, 12]: 9.85% [at 17.2 µM]
Potency [6]: inactive
activity change, negative = inhibition [1, 12]: 4.01% [at 17.2 µM]
activity, negative = inhibition [2, 12]: -7.81% [at 17.2 µM]
Potency [3]: > 20.6 µM
Potency [4]: > 20.6 µM
Potency [5]: inactive
Potency [8]: inactive
Potency [9]: inactive
outcome [10]: inactive
activity, negative = inhibition ([11]; parasite line A): 5.83%
activity, negative = inhibition ([11]; parasite line B): 11.9%
Potency (CP238): inactive
Potency (CP262): inactive
Potency (CP325): inactive
Potency (ECU): inactive
Potency (FAB9): inactive
Potency (HB3): inactive
Potency (JCK): inactive

CN(C)c1ncc2nc(-c3ccc(Cl)cc3)c(=O)n(Cc3cccs3)c2n1
Potency [6]: 1.58 µM (active)
activity, negative = inhibition [2, 12]: 153% [activator] (active)
Potency [3]: > 9.22 µM
Potency [4]: > 46 µM
Potency [5]: inactive
Potency [8]: inactive
Potency [9]: inactive

Cc1cnc(CNc2cc(-c3ccccc3Cl)ncn2)cn1
activity change, negative = inhibition [7, 12]: 2.27%
Potency [6]: 15.8 µM (active)
activity change, negative = inhibition [1, 12]: 3.5%
activity, negative = inhibition [2, 12]: 2.17%
Potency [3]: > 46 µM
Potency [4]: > 46 µM
Potency [5]: inactive
Potency [8]: inactive
Potency [9]: inactive

C[C@@]12CCC(=O)C=C1CC[C@H]1[C@H]3CC[C@](O)(C(=O)CO)[C@]3(C)CC(=O)[C@@H]12
activity change, negative = inhibition ([7]; at 17.2 µM (top of the series)): 11.7%
activity change, negative = inhibition ([7]; at 38 µM (top of the series)): -1.21%
Potency [6]: inactive
activity change, negative = inhibition ([1]; at 17.2 µM (top of the series)): -13.1%
activity change, negative = inhibition ([1]; at 38 µM (top of the series)): -9.72%
activity, negative = inhibition ([2]; at 17.2 µM (top of the series)): 8.63%
activity, negative = inhibition ([2]; at 38 µM (top of the series)): -7%
Potency [3]: 0.431 µM (active)
Potency [4]: > 46 µM and > 20.6 µM
Potency [8]: inactive
Potency [9]: inactive
